# Records with an inconclusive call do not appear. A call without a number means that no potency is given here. Unmarked numbers belong to inactive results. The source made the active and inactive calls. The call rests on the fitted dose curve; in most records, active means well fitted inhibition curve with a large enough effect; inconclusive means small, poorly fitted or top-dose-only effect; inactive means no such curve, though single readings can be large or run the other way. Where a SMILES comes first, the peptide text is derived from it. Bridges are numbered along the chain shown (N, C = ends). [ ]: non-standard residue; d: D form. The star is where a group is joined. X1 = CCC(C)C(N)C1=NC(C(=O)*)CS1; dOrn = NCCC[C@@H](N)C(=O)O
# Test system: Zika virus NS2B-NS3 protease (unlinked complex)
# Experiment: Primary screen GU Rhodamine qHTS for Zika virus inhibitors: Unlinked NS2B-NS3 protease assay (AID 1347159); further: nearly all actives have a fitted effect of over 60% in size
# Settings: Recombinant ZIKV NS2B-NS3 protease, Rhodamine110 substrate fluorescence; series mostly up to 107 µM
# How it was run: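 Buffer 10 mM Tris-HCl pH 8.0, 0.01% Tween 20. Unlinked protease 25 nM; compound preincubation 15 min, RT, protected from light. Substrate Rhod110, 1.5 microM; ~15% conversion in 15 min.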
# Potency means the concentration at half of the fitted maximal effect.
Compound,Potency,"activity change, negative = inhibition"
C=Cc1cc(O)cc2nc(-c3ccc(O)c(F)c3)oc12,35.5 µM (active),
CC(C)(O)c1ccc2c(c1)C(=O)CC1[C@](C)(CO)CCC[C@]21C (some centres undefined),31.6 µM (active),
C[C@@H]1CC[C@]2(C)C(C[C@@H](O)[C@H](O)[C@]23CO3)[C@@]1(C)CCc1ccoc1 (some centres undefined),inactive,
CC12CC34C=CC(=O)C(C)(CCC(=O)O)C3C(CC1C4)O2 (centres undefined),inactive,
Cc1ccc(Sc2cncc3sc(C(N)=O)cc23)cc1,inactive,
C[C@@H]1O[C@@H](OC[C@H]2O[C@@H](OCC3CCC4CC3C4(C)C)[C@H](O)[C@@H](O)[C@@H]2O)[C@H](O)[C@H](O)[C@H]1O (some centres undefined),inactive,
CC(/C=C/C1(O)C(C)(C)CC(O)CC1(C)O)OC1OC(CO)C(O)C(O)C1O (centres undefined),inactive,
COC(=O)[C@H](OC(C)=O)[C@H]1C(C)(C)C(=O)[C@H]2CC3=C4CC(=O)O[C@@H](c5ccoc5)[C@]4(C)CCC3[C@@]1(C)C2=O (some centres undefined),inactive,
CC(=O)c1c(O)cc2c(c1C)C(=O)CC(O)C2 (centres undefined),inactive,
O=C(O)C[C@@H](NC(=O)c1cc(-c2ccc(-c3ccncc3)cc2)cs1)c1ccccc1,15.8 µM (active),
CC1=CC(=O)C2C(C)(C)CC(O)CC2(C)C1CO (centres undefined),inactive,
C=CCc1ccc(O[C@@H]2O[C@H](CO[C@@H]3O[C@@H](C)[C@H](O)[C@@H](O)[C@H]3O)[C@@H](O)[C@H](O)[C@H]2O)cc1,inactive,
O=C(O)c1cc(O[C@@H]2O[C@H](CO[C@@H]3OC[C@@H](O)[C@H](O)[C@H]3O)[C@@H](O)[C@H](O)[C@H]2O)c2ccccc2c1O,inactive,
NCCOCCOCCNC(=O)Cc1ccc(Nc2nc(NCc3ccc(F)cc3)nc(NCC3CCCCC3)n2)cc1,inactive,
C/C=C1/[C@H](O[C@@H]2O[C@H](CO)[C@@H](O)[C@H](O)[C@H]2O)OC=C(C(=O)OC)[C@H]1CC(=O)O[C@@H]1O[C@H](CO)[C@@H](O)[C@H](O)[C@H]1O,inactive,
CCCCN(CCCC)C(=O)CN1C[C@H](c2ccc3c(c2)OCO3)[C@@H](C(=O)O)[C@@H]1c1ccc(OC)cc1,28.2 µM (active),
C[C@H]1[C@H](C)CC[C@]2(C(=O)O)CC[C@]3(C)C(=CC[C@@H]4[C@@]5(C)C[C@@H](O)[C@H](O)[C@@](C)(CO)[C@@H]5CC[C@]43C)[C@H]12,inactive,
C=CC1(C)C=C2C(O)CC3C(C)(C(=O)O)CCCC3(C)C2CC1 (centres undefined),11.2 µM (active),
O=C(O[C@@H]1O[C@H](CO)[C@@H](O)[C@H](O)[C@H]1O)c1c(O)cc(O)cc1/C=C/c1ccccc1,inactive,
COc1cccc(-c2ccc([C@@H](Oc3cc(-c4ccc(C[C@H](N)C(=O)O)cc4)nc(N)n3)C(F)(F)F)cc2)c1,22.4 µM (active),

Compound,Potency,"activity change, negative = inhibition"
CC(C)=CCc1ccc(Oc2c(O)cc(C)cc2CO)c(C(=O)O)c1O,6.31 µM (active),
CCC(C)C(N)C1=NC(C(=O)N[C@@H](CC(C)C)C(=O)N[C@H](CCC(=O)O)C(=O)N[C@H](C(=O)N[C@H]2CCCCNC(=O)[C@H](CC(N)=O)NC(=O)[C@@H](CC(=O)O)NC(=O)[C@H](Cc3cnc[nH]3)NC(=O)[C@@H](Cc3ccccc3)NC(=O)[C@H]([C@@H](C)CC)NC(=O)[C@@H](CCCN)NC2=O)[C@@H](C)CC)CS1 (some centres undefined) (X1-L[dE]IK[dOrn]I[dF]H[dD]N; lactam 4-C),inactive,
Nc1nonc1C(=Nc1ccc(F)c(Cl)c1)NO,inactive,
O=C1CC(c2ccc([N+](=O)[O-])cc2)=NN1c1ccccc1,39.8 µM (active),
C/C=C(/C)C(=O)O[C@H]1C=C(C)C[C@H](OC(=O)c2ccc(O)cc2)C2[C@](O)(C(C)C)CC[C@@]21C (some centres undefined),inactive,
OC[C@H]1O[C@@H](Oc2cc(O)cc(-c3cc4ccc(O)cc4o3)c2)[C@H](O)[C@@H](O)[C@@H]1O,inactive,
CC(=O)NC(C(=O)OC1CCC(C)(C)C2CC=C3C(=O)OCC3(O)C12C)C(C)C (centres undefined),inactive,
C=C1CC[C@H]2[C@@H](/C=C(\C)C(=O)[C@@]3(OC(C)=O)C[C@H](C)[C@H](OC(C)=O)[C@@H]3[C@H]1OC(C)=O)C2(C)C,7.94 µM (active),
CNC(=O)c1ccc(Nc2ncc(C(F)(F)F)c(NCc3nccnc3N(C)S(C)(=O)=O)n2)cc1,inactive,
C=C(C)C1CC2(CO)C(=CC1=O)CCC(O)C2C (centres undefined),inactive,
CC(=O)c1c(O)cc2cccc3c2c1CC(C)(O)O3 (centres undefined),35.5 µM (active),
C=CC(C)(O)CC/C=C(\C)C(=O)OC1CC2(C(=O)O)CCC3(C)C(=CCC4C5(C)CCC(OC6OC(COC7OCC(O)C(O)C7O)C(O)C(OC7OCC(O)C(O)C7O)C6OC6OC(CO)C(O)C(O)C6OC6OCC(O)C(O)C6O)C(C)(C)C5CCC43C)C2CC1(C)C (centres undefined),,-12.7% [at 19.1 µM]
COC1(CC(C)C)NC(=O)C(O)(Cc2ccccc2)NC1=O (centres undefined),inactive,
CC1NC(=O)CNC(=O)C(C(C)C)NC(=O)C2CCCN2C(=O)C(C(C)C)NC(=O)C(Cc2c[nH]c3ccccc23)NC1=O (centres undefined) (cyclo(GAWVPV); configuration not given here),inactive,
C=CC1C(O[C@@H]2O[C@H](CO)[C@@H](O)[C@H](O)[C@H]2O)OC=C(C(=O)OC)C1Cc1nccc2c1[nH]c1ccccc12 (some centres undefined),inactive,
COc1ccc(C)c2sc(NC(=O)c3ccncc3)nc12,inactive,
CC(O)C(O)/C=C/C=C/C(=O)O[C@@H]1C=C2COC(=O)[C@]2(O)[C@@]2(C)CCCC(C)(C)C12 (some centres undefined),inactive,
CC1(C)CCCC2(C)C1C(O)C=C(CO)C2(O)C(=O)O (centres undefined),inactive,
Cc1cc(Nc2ncc(Cl)c(Nc3ccccc3S(=O)(=O)C(C)C)n2)c(OC(C)C)cc1C1CCNCC1,inactive,

# Reference: PubChem BioAssay (NCATS)
